Source: PubChem BioAssay AID2685 (National Center for Advancing Translational Sciences (NCATS), 2010)
About 2,100 (0.66%) of roughly 320,000 compounds were called active. Inconclusive results (about 53%) are left out. The call rests on the fitted dose curve; in most records, active means well fitted inhibition curve with a large enough effect in the signal ratio, with a control signal flat (not every such curve was filed as active); inconclusive means small, poorly fitted or top-dose-only effect, or effect the other way, or a change in a side signal; inactive means flat fitted curve, though single readings scatter; the % refers to the signal ratio. Many of the other results were omitted from the sample, so actives are more common in it than they were.

Experiment: qHTS Assay for Lipid Storage Modulators in Drosophila S3 Cells;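 on cell number change: cells counted by Cell Tracker Red CMTPX staining in the red channel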; on lipid storage change, negative = inhibition: on the % scale 0 is the no-effect control and ±100 the full control effect
Details: BODIPY lipid droplet fluorescence, 18-24 h, cells fed with added oleic acid; cell number change: measured here: cell count max response; series mostly up to 46.1 µM; lipid storage change, negative = inhibition: at the top concentration
Outline: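 Drosophila S3 cells got compounds at several concentrations plus oleic acid (400 uM solution). Laser-scanning cytometry with 488 nm excitation read lipid droplets at 500-530 nm and cells at 575-640 nm. Percent activity was relative to 20 uM Triacsin C.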
Potency means the concentration at half of the fitted maximal effect.

| Compound | Potency | cell number change [%] | lipid storage change, negative = inhibition | outcome |
| --- | --- | --- | --- | --- |
| CCCCn1c(=O)[nH]c(=O)c2c1nc(-c1ccc(-c3ccc(F)cc3)o1)n2C | – | 10.6 | 26% (inactive) | – |
| CCC(CC)C(=O)NCCc1ccc(S(N)(=O)=O)cc1 | – | -8.96 | 0.195% (inactive) | – |
| CC1CCC(=O)N(CCSc2ccccc2)CC1 (stereo not drawn) | – | – | – | inactive |
| O=C1C(=O)N(CCN2CCOCC2)C(c2ccccn2)/C1=C(/O)c1ccc(Cl)cc1 (stereo not drawn) | – | 8.56 | 4.03% (inactive) | – |
| Cc1cc2nnc(SCC(=O)Nc3cccc(S(=O)(=O)N4CCOCC4)c3)n2c2ccccc12 | – | 5.18 | 2.35% (inactive) | – |
| COc1ccccc1OCC(=O)Nc1ccc(N2CCOCC2)cc1N1CCOCC1 | – | 2.71 | -21.3% (inactive) | – |
| Cc1ccc(NC(=O)c2ccc(CN3CCc4ccccc4C3)cc2)cc1 | – | 6 | 9.69% (inactive) | – |
| COc1ccc2cc(CCNC(=O)c3cccc([N+](=O)[O-])c3)c(=O)[nH]c2c1 | – | 9.49 | 1.68% (inactive) | – |
| CC(C)[C@H](NC(=O)C1(c2ccccc2)CCN(C(=O)OC(C)(C)C)CC1)C(=O)O | – | 0.279 | -1.69% (inactive) | – |
| CC(=O)Nc1ccc(C(=O)NNC(=O)c2ccc(Cl)cc2)cc1 | – | – | – | inactive |
| O=C(NCC(c1ccco1)N1CCOCC1)c1ccc(F)c(F)c1 (stereo not drawn) | – | 3.3 | 6.58% (inactive) | – |
| CC(C)=C1C2CCC1C(C(=O)Nc1cc(C)cc(C)c1)C2C(=O)O (stereo not drawn) | – | 13.2 | 20.7% (inactive) | – |
| CC(CNC(=O)c1cc(Cl)ccc1[N+](=O)[O-])NC(=O)c1cc(Cl)ccc1[N+](=O)[O-] (stereo not drawn) | – | -7.89 | -13.7% (inactive) | – |
| CCCN(CC1CC1)C(=O)COC(=O)c1oc2c(F)cccc2c1C | 1.64 µM (active) | 1.1 | – | – |
| CC(=O)c1ccc(OCCCC(=O)Nc2cccc(S(=O)(=O)N(C)C)c2)cc1 | – | 1.3 | 2.99% (inactive) | – |
| Cc1ccc(NS(=O)(=O)c2cccc(C(=O)NCC(c3ccco3)N3CCCC3)c2)cc1 (stereo not drawn) | – | -2.68 | 9.46% (inactive) | – |
| O=C(NCCCN1CCOCC1)c1ccccc1 | 20.6 µM (active) | -23.2 | – | – |
| CC(NC(=O)c1ccco1)c1nc(-c2ccccc2)no1 (stereo not drawn) | 25.9 µM (active) | 24.3 | – | – |
| Cc1nn(C)c(Cl)c1C(=O)NCC(=O)NCc1ccccc1 | – | -13 | -13.1% (inactive) | – |
| COc1ccc(NC(=O)C2CCCN(S(=O)(=O)c3ccc4c(c3)oc(=O)n4C)C2)c(OC)c1 (stereo not drawn) | – | 13.3 | 11.1% (inactive) | – |
| COc1cc(NC(=O)COc2ccccc2Cl)ccc1NC(=O)c1cccs1 | 4.61 µM (active) | – | – | – |
| COc1ccc(N2C(=O)C3CCCN3C2=O)cc1 (stereo not drawn) | 18.4 µM (active) | 13.7 | – | – |
| COC(=O)c1cc(-c2ccc(Br)cc2)c2c(=O)n(C)c(=O)n(C)c2n1 | 20.6 µM (active) | -16.2 | – | – |
| CCc1ccc(CN(C)C(=O)c2cc(=O)c3ccccc3o2)cc1 | – | – | – | inactive |

| Compound | Potency | cell number change [%] | lipid storage change, negative = inhibition | outcome |
| --- | --- | --- | --- | --- |
| Cc1ccc(S(=O)(=O)N2CCOCC2)cc1NC(=O)COC(=O)c1cnc(Cl)c(Cl)c1 | – | 24.4 | 15.2% (inactive) | – |
| O=c1c([N+](=O)[O-])c(O)c2cccc3c2n1CCC3 | – | -0.265 | 14.8% (inactive) | – |
| COc1ccccc1NC(=O)NCCN1CCCCC1 | – | 6.08 | -2.26% (inactive) | – |
| COc1cc([N+](=O)[O-])ccc1N1C(=O)C2C3C=CC(C4CC34)C2C1=O (stereo not drawn) | – | -23.6 | – | inactive |
| CN1C/C(=C/c2cccnc2)C(=O)/C(=C/c2cccnc2)C1 | 1.84 µM (active) | -16.3 | – | – |
| CC12CCC(c3c(C(=O)O)nn(-c4ccccc4)c31)C2(C)C (stereo not drawn) | – | 7.24 | -12.8% (inactive) | – |
| Cc1nc2cc(C(=O)OCC(=O)Nc3cccc(Cl)c3)ccc2n1-c1ccccc1 | – | 16.2 | 9.16% (inactive) | – |
| CCOc1ccc(CNc2ccc(N3CCN(Cc4ccccc4)CC3)cc2)cc1 | 2.31 µM (active) | – | – | – |
| Cc1ccc(S(=O)(=O)N2CCC(C(=O)N[C@@H](C)C(=O)NCCc3ccccc3)CC2)cc1 | – | 4.36 | 11.5% (inactive) | – |
| Cc1ccc(-c2cc(C(F)(F)F)n3ncc(C(=O)O)c3n2)cc1 | – | -10.1 | -0.719% (inactive) | – |
| CC1(C)c2[nH]c3ccccc3c2C[C@H]2C(=O)N(CCCO)CC(=O)N21 | – | 7.32 | -9.62% (inactive) | – |
| COc1ccc(Br)cc1S(=O)(=O)NCCCN1CCOCC1 | – | – | – | inactive |
| CCC(CC)NC(=O)Nc1cccc(C)c1C | – | -9.81 | 3.89% (inactive) | – |
| CCCCN(C(=O)c1nn(C)c(=O)c2ccccc12)c1c(N)n(CC(C)C)c(=O)[nH]c1=O | – | 3.88 | 6.7% (inactive) | – |
| NC(=O)Cn1cc(/C=N\NS(=O)(=O)c2cccc([N+](=O)[O-])c2)c2ccccc21 | – | 1.79 | 2.72% (inactive) | – |
| CN(Cc1c(F)cccc1Cl)S(=O)(=O)c1cccs1 | 5.8 µM (active) | -15.8 | – | – |
| O=S(=O)(c1ccccc1)N1CCN(S(=O)(=O)c2ccc(F)cc2)CC1 | – | -2.92 | 28.1% (inactive) | – |
| Cc1cc(=O)[nH]c(SCC(=O)Nc2nc3c(s2)CCCC3)n1 | – | 12.9 | -0.416% (inactive) | – |
| CCOC(=O)CSc1nc(C)cc(C)n1 | 23.1 µM (active) | 4.86 | – | – |
| CC1(C)Cc2c(cnn2-c2ccccc2)C(NC(=O)C2(C(N)=O)CC2)C1 (stereo not drawn) | – | 8.69 | -9.11% (inactive) | – |
| CS(=O)(=O)N(CC(=O)N1CCCCC1)c1ccc(Cl)c(C(F)(F)F)c1 | – | 0.64 | 3.58% (inactive) | – |
| Cc1ccc(NC(=O)CSc2nnc(-c3ccncc3)s2)cc1 | – | 5.56 | 37.9% (inactive) | – |
| NC(=S)N/N=C\c1ccccc1OCc1ccccc1 | – | 0.634 | 8.29% (inactive) | – |
